46 compounds from PMC4336329 (PLoS ONE, 2015) can be followed below.

Among all 310,000 compounds or so, about 14,000 (4.5%) showed an effect of 50% or more. The effect is printed as a negative number. This is one part of a sample in which strong results are shown more often than they occur.
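Also: peak tail current of the secondary pulse compared with the same well before compound.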

The target of the experiment is human ether-à-go-go-related gene (hERG) potassium channel (human, UniProt Q12809). Description: primary screen, population patch clamp on CHO cells stably expressing hERG; higher = less effect of the substance.
human ether-à-go-go-related gene (hERG) potassium channel, sequence (Q12809 whole entry, looked up): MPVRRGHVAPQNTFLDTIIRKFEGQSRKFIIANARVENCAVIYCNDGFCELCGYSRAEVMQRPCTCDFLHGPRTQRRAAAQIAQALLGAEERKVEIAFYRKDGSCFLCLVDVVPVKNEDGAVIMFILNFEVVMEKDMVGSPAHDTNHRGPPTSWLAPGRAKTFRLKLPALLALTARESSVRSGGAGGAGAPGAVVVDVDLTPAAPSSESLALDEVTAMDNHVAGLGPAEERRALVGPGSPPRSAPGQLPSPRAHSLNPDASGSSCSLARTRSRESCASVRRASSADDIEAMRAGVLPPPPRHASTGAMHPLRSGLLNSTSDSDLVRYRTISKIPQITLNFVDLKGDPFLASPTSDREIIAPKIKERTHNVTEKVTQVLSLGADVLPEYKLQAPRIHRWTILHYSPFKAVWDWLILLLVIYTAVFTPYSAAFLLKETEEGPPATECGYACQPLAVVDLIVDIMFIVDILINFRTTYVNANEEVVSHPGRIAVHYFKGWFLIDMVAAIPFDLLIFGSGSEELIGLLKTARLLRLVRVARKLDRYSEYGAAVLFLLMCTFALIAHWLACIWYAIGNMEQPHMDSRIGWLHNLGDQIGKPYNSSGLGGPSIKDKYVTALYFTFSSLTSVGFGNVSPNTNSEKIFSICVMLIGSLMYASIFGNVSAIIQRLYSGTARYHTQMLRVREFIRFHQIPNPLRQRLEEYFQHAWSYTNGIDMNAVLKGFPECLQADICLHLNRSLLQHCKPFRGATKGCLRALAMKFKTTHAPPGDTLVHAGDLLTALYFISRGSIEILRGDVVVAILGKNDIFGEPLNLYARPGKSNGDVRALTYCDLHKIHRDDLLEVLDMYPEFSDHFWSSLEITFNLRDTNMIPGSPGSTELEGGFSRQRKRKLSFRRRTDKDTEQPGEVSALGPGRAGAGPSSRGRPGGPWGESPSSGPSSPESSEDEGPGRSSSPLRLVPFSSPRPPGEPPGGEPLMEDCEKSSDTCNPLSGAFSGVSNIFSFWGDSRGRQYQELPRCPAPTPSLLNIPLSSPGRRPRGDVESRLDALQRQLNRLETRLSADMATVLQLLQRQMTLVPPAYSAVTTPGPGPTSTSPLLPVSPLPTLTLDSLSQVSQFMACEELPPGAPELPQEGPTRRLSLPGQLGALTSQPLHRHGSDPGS
`COc1cc2cc(CN(CCN3CCOCC3)C(=O)Nc3ccc(F)cc3)c(=O)[nH]c2cc1OC`: the “hERG current change (%, negative = inhibition) at 10uM” value is recorded as -28.6%.
With `Cc1cc(C(=O)CSc2cccc[n+]2[O-])c(C)n1-c1ccccc1`, the “hERG current change (%, negative = inhibition) at 10uM” value is 13.9%.
Take `CCC12CN(C(=O)c3ccc(C)cc3)CC(CC)(CN(C(=O)c3ccc(C)cc3)C1)C2=O`: the “hERG current change (%, negative = inhibition) at 10uM” value came out at -33.3%.
Turning to `O=C(O)c1cccc(CSc2nnc(Cc3ccccc3)o2)c1`, the “hERG current change (%, negative = inhibition) at 10uM” value is listed as -5.18%.
As to `CC1CCCN(CCC(=O)Nc2ccccc2)C1.Cl` (stereo not shown), the “hERG current change (%, negative = inhibition) at 10uM” value is recorded as 12.2%.
Next, `CCOC(=O)c1c(CN2CCOCC2)n(C)c2cc(Br)c(O)c(CN(C)C)c12.Cl`: -26.6%; `CC(=O)c1cccc(NC(=O)CCN2C(=O)C3CC=CCC3C2=O)c1` (stereo not shown): 5.49%; `CC1CCCCN1C(=O)CN1CCC(c2nc3ccc(Cl)cc3[nH]2)CC1` (stereo not shown): -60.2%.
In the case of `COc1ccc(N2CCN(CC(=O)NC(=O)NCc3ccccc3)CC2)cc1`, the “hERG current change (%, negative = inhibition) at 10uM” value worked out at 10.4%.
Turning to `O=C(C1CCC(=O)N(C2CCCC2)C1)N1CCC(Oc2ccccc2Cl)CC1` (stereo not shown), the “hERG current change (%, negative = inhibition) at 10uM” value was -62.1%.
For the compound `Cc1cc(NC(=O)CSc2ccc3nnc(-c4ccccn4)n3n2)no1`, the “hERG current change (%, negative = inhibition) at 10uM” value is -6.72%.
`CCNC(=O)CC1SC(=Nc2ccc(Cl)cc2)N(CC)C1=O` (stereo not shown): the “hERG current change (%, negative = inhibition) at 10uM” value is -0.837%.
Take `Cc1ccc(NC(=O)c2ccc(NC(=O)C3CCCCC3C(=O)O)cc2)cc1` (stereo not shown): the “hERG current change (%, negative = inhibition) at 10uM” value was found to be 14.4%.
For the compound `CCCCCn1c(=NC(C)=O)c(C#N)cc2c(=O)n3ccccc3nc21`, the “hERG current change (%, negative = inhibition) at 10uM” value is recorded as -43%.
Consider `COc1ccc(NC(=O)c2ccc3c(=O)n4c(nc3c2)CCCCC4)cc1`, for which the “hERG current change (%, negative = inhibition) at 10uM” value is on record as -40%.
With `Cc1n(C)c2cc(Cl)ccc2[n+]1Cc1ccccc1.[I-]` the figure was -3.49%; with `CCCN1CCC(NC(=O)c2cccc(Oc3ccccc3)c2)CC1`, -51.9%; with `COC(=O)CCC(=O)Nc1ccccc1C(=O)Nc1ccccc1`, 9.16%.
On to `O=C(Nc1ccc(Cl)cc1)N1CCN(c2ncccn2)CC1`, for which the “hERG current change (%, negative = inhibition) at 10uM” value was -13.2%.
Regarding `S=c1[nH]nc(-c2ccncc2)n1/N=C/C(Cl)=C\c1ccccc1`, the “hERG current change (%, negative = inhibition) at 10uM” value came to 23.3%.
As for `O=C(O)CN=C1CC(c2ccccc2)CC(=O)/C1=C(/O)CCCN1C(=O)c2ccccc2C1=O` (stereo not shown), the “hERG current change (%, negative = inhibition) at 10uM” value is listed as 1.09%.
Regarding `Cc1noc(C)c1C(=O)Nc1ccc(-c2nnc3n2CCCCC3)cc1`, the “hERG current change (%, negative = inhibition) at 10uM” value is 5.46%.
In the case of `Cc1cccc(NC(=O)CN2CCN(C(=O)C(C)Oc3ccc(C#N)cc3)CC2)c1C` (stereo not shown), the “hERG current change (%, negative = inhibition) at 10uM” value was -76.9%.
As for `CCCCNC(=O)c1ccccc1Cl`, the “hERG current change (%, negative = inhibition) at 10uM” value is 21.5%.
`CCCCCC(=O)Nc1cccc2ccccc12`: the “hERG current change (%, negative = inhibition) at 10uM” value is on record as -2.38%.
Turning to `COc1ccc(S(=O)(=O)N2CCCCCC2)cc1C(=O)NCCc1ccccc1`, the “hERG current change (%, negative = inhibition) at 10uM” value is listed as -65.5%.
Consider `Br.CC(C)(C)c1cc(C2=CSC3=NCCN23)cc(C(C)(C)C)c1O`, for which the “hERG current change (%, negative = inhibition) at 10uM” value is -76.2%.
With `C#Cc1ccc(CN2CCC(N3CCC(C(=O)NCc4ccccn4)CC3)CC2)cc1` the figure was -72.2%.
Next, `C/C(=N/OC(=O)c1c(-c2c(Cl)cccc2Cl)noc1C)c1cnccn1`: -1.72%.
As for `COc1ccc(/C=C(/NC(=O)c2ccccc2)c2nc3ccccc3[nH]2)cc1OC`, the “hERG current change (%, negative = inhibition) at 10uM” value is -12.5%.
With `CC(C)(C)NC(=O)NCCc1ccccc1` the figure was 11%.
Take `CN(c1ccccc1)S(=O)(=O)c1ccc(Cl)nc1`: the “hERG current change (%, negative = inhibition) at 10uM” value is on record as 10.8%.
Regarding `Clc1cccc(Cl)c1CSc1nnc(CN2CCOCC2)n1-c1ccccc1`, the “hERG current change (%, negative = inhibition) at 10uM” value is -28.9%.
Turning to `Cn1c(=O)[nH]c(=O)c2c1[nH]c(=S)n2Cc1ccccc1`, the “hERG current change (%, negative = inhibition) at 10uM” value was 17.5%.
As to `CCCCCc1cc(=O)oc2c(C(CCN3CCCCC3)c3cc(OC)c(OC)c(OC)c3)c(OC)cc(OC)c12` (stereo not shown), the “hERG current change (%, negative = inhibition) at 10uM” value is listed as -74.6%.
`Cc1nn(Cc2ccc(Cl)cc2)c(C)c1NC(=O)c1cc(C(C)C)on1`: the “hERG current change (%, negative = inhibition) at 10uM” value is 5.88%.
On to `CC(CCc1ccc(O)cc1)NCc1ccc(Br)cc1` (stereo not shown), for which the “hERG current change (%, negative = inhibition) at 10uM” value is listed as -76.2%.
Take `CC(=O)C(C)Oc1ccc2c3c(c(=O)oc2c1)CCCC3` (stereo not shown): the “hERG current change (%, negative = inhibition) at 10uM” value was found to be -12.8%.
Consider `COc1ccc(N/C=C(\C(C)=O)c2ccc(OC)c(OC)c2)cc1OC`, for which the “hERG current change (%, negative = inhibition) at 10uM” value came out at 18.2%.
Take `COc1ccccc1N1CCN(C(=O)c2cc(=O)c3ccc(C)cc3o2)CC1`: the “hERG current change (%, negative = inhibition) at 10uM” value is listed as -20.7%.
`CCCC(=O)c1ccc(N2CCCC2)c(F)c1`: the “hERG current change (%, negative = inhibition) at 10uM” value is 6.96%.
On to `Cc1ccccc1CNC(=O)CC1C(=O)NCCN1CC1CCCCC1` (stereo not shown), for which the “hERG current change (%, negative = inhibition) at 10uM” value is 6.33%.
`CCc1ccc2[nH]c(=O)c(CN(Cc3ccccc3OC)C(=O)Nc3ccccc3OC)cc2c1`: the “hERG current change (%, negative = inhibition) at 10uM” value is recorded as 3.47%.
In the case of `COc1cc(NS(=O)(=O)c2ccc(NC(=S)NC(=O)c3sc4ccccc4c3Cl)cc2)ncn1`, the “hERG current change (%, negative = inhibition) at 10uM” value is 16.3%.
For `COc1ccccc1NS(=O)(=O)NC(=O)c1cn(C)c2ccccc12`, the “hERG current change (%, negative = inhibition) at 10uM” value is recorded as 16.8%.
Take `CCOc1cc(NC(=O)c2ccccn2)c(OCC)cc1NC(=O)c1cccc(C)c1`: the “hERG current change (%, negative = inhibition) at 10uM” value amounted to 8.7%.
